# Where a chain is given by its changes, count along the chain named. In all, about 24,000 sequences were measured (“enrichment r”: median about 0.99, highest 2% from about 3.7 on). Shown is part of a subset that was picked to be rich in the highest values.
# T1: UNK ZnF1-3 (human, UniProt Q9C0B0 31-174)
# T1 sequence: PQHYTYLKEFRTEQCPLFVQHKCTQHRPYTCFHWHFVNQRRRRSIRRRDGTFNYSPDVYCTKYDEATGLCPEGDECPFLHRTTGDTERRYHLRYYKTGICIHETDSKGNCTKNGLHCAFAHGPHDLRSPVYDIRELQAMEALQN
# B1: chr12:73045124:73045125:+_ENSMUSG00000034574_ENSMUST00000085299|mus_mus|FALSE|FALSE (ssRNA)
# RNA: GGGAGUUCUACAGUCCGACGAUCGCCUUGAGAGUUGUUCAUUAGUGCCUUUAUACAGCCAAUGAGGGAGGUGUGUAUCCGAGACUCAGAGGUCUCAUAGUCCAUGGUCUUCAGAAAGUUGAGAAUACAUGACAGGCCAUCCAACAACAGAGGAUUGAGCAUCA
# B2: chr16:57473197:57473198:-_ENSG00000005194_ENST00000569370|hu_hu|motif|central (ssRNA)
# RNA: GGGAGUUCUACAGUCCGACGAUCGAUCCGGGCGAUUUCAGCCAAAAUCUCAGCACUGUGCAGAGUGGUGCUUCCUGGGACGGAACCUGACAAAAUAAUGUCAAAGCUGGAUUCUUUGUGGGCAGAUUGCAACAGCUGCUUGAUCAACAGAGGAUUGAGCAUCA
# B3: chrX:114877694:114877695:+_ENSG00000102024_ENST00000355899|hu_hu|FALSE|FALSE (ssRNA)
# RNA: GGGAGUUCUACAGUCCGACGAUCGUUGAGUUUGGGGUUUCCACUGACAACAUCAGCAGGGGUAACAAACUGUCUGCAACCUAAUUUAUCUGCUUGUUGAAGCAUACUCUCAGCUCUCUUCAAAUCAUCUGUUUCAUUGAAACCCAACAGAGGAUUGAGCAUCA
# B4: 31603315_31603435_826_3pUTR_ENSMUSG00000024261_ENSMUST00000025110|mouse|control|control (ssRNA)
# RNA: GGGAGUUCUACAGUCCGACGAUCUUCCUGAGCACUCUGGUCUUCACUCUGUGCUUCUUCUCUGGUAAGAUUGUCAUUUUGAUGUACGGGUCAGAGGUCAUGGAUUGCUCGUCCAUGGCUGGUAAGCCCUGGGCUUCCUUGAUGCAACAGAGGAUUGAGCAUCA
# B5: 171883182_171886102_1035_3pUTR_ENSMUSG00000026675_ENSMUST00000027989|mouse|control|control (ssRNA)
# RNA: GGGAGUUCUACAGUCCGACGAUCUUCUGAACGGUGGUCCUGACACGCUUUUCCAGCUCCAGUAAGACCUCAUAGAAUUUUUCAGCAGUGUCUUCAUCUAUGUCCAUCUUUUGGCCCGUGACGUAAUUAGUCCCAAAUCCCGAGCAACAGAGGAUUGAGCAUCA
# B6: 82050892_82051012_2182_ncRNA_ENSMUSG00000021134_ENSMUST00000153056|mouse|control|control (ssRNA)
# RNA: GGGAGUUCUACAGUCCGACGAUCUUGUUUUGUUUUUUAAAAAAAGGCCCCCAGGGCAAGUUAUUUACAGUUUAAUUGCCACUGUCAACUGAUCUGGACCUGGACCGGGAUCGGGACCUCUGGCGAUCCACAGAUGCUGGAGAUCAACAGAGGAUUGAGCAUCA
# B7: chr16:94651144:94651145:+_ENSMUSG00000040785_ENSMUST00000117648|mus_hu|mus_mus_mus_hu_True|58_98 (ssRNA)
# RNA: GGGAGUUCUACAGUCCGACGAUCAUUUUCUUGAAUCAAGUGACCGAUAACAUAGUCCACUGCUUCAUUUAGAAAAUUUUUGCUAGAAAAACAGGUUGUAUAGUCUUCUGUGCUCAAAACUUUCCAAGAAAGCAAUUCUUUGAGCAACAGAGGAUUGAGCAUCA
# B8: chr18:35731629:35731630:+_ENSMUSG00000037236_ENSMUST00000166793|mus_mus|motif|central (ssRNA)
# RNA: GGGAGUUCUACAGUCCGACGAUCUUAUAGAUCAAAAAAAAAAAAAAAAGUUUUAAAAGAUGGCCAAAAAGAAAGCUCAAGCGGGAAAGCUAGGUUAACUUUGCUUCAAAAAUGGUAACGCCAAGAAAAAGGAUCAAUAAGGACCAACAGAGGAUUGAGCAUCA
# B9: chr13:59234359:59234360:+_ENSMUSG00000055254_ENSMUST00000079828|mus_mus|FALSE|FALSE (ssRNA)
# RNA: GGGAGUUCUACAGUCCGACGAUCUAUGUAAAAAAUUGUUUUUGCUUUAUGUUGGUGAUGAAUGGACCAAAAGUUGAUAGAUAGAUAGAUAAAUAAAUAAAUAAAUAAAUAAAUACACAAAUAAAUAACGCCGAAGGGAAAGAACAACAGAGGAUUGAGCAUCA
# B10: chr18:35731629:35731630:+_ENSMUSG00000037236_ENSMUST00000166793|mus_mus|FALSE|FALSE (ssRNA)
# RNA: B8 RNA with G82U, G83A
# B11: chr14:54894545:54894546:-_ENSG00000100528_ENST00000216416|hu_hu|FALSE|FALSE (ssRNA)
# RNA: GGGAGUUCUACAGUCCGACGAUCCAUUUGGUGGCUUUUUGCAUGCACUUAACUGGACCAAUUCUUCUGUGUGUUGUUCUAAGAGCUCACCAAAACAUAGAUCAUGCCAUAUAGGUAGUAAAAAAAUGCUAGAAGAUAAAAAGCCAACAGAGGAUUGAGCAUCA
# B12: chr2:115689334:115689335:-_ENSMUSG00000027210_ENSMUST00000074285|mus_hu|FALSE|FALSE (ssRNA)
# RNA: GGGAGUUCUACAGUCCGACGAUCCUCUUUGAAGAAGAGUCCCCCAAAAAUAAUAAUAAGAAUUGGCUUAUGAAGCACGAACUAUAAAGAUCUGUUUGAAACUAAAGGACACAUUUAUGGAGGAACAAAGGCCGGGCAUGAAAACAACAGAGGAUUGAGCAUCA
# B13: 151522442_151522562_447_CDS_ENSMUSG00000034021_ENSMUST00000016569|mouse|control|control (ssRNA)
# RNA: GGGAGUUCUACAGUCCGACGAUCAUAAAUCCUGAAAAUAUCAGCAAGGCAGCAAGCCACCAGUAAACGAACAUCUUUAUCAGGAUGCUUGAGGAAGAAGUCAGAAGCAAGAUGUAAAGCUAGGUUUAGAUAAAGUUCCUUUUCCAACAGAGGAUUGAGCAUCA
# B14: chr1:23636438:23636439:-_ENSG00000125944_ENST00000302271|hu_mus|FALSE|FALSE (ssRNA)
# RNA: GGGAGUUCUACAGUCCGACGAUCUUUUGUAGGGCAGAUUUCAAAAAGGUGUGGUUAUAACAAUUUAAAAACACAGUUAACCUGCUUCUAGGAAUGCAAAACAUACAGUCAUAGGUUAUCUUCAAUACAAGGAAACUUAAGUCUCAACAGAGGAUUGAGCAUCA
# B15: chr13:100200628:100200629:-_ENSMUSG00000052727_ENSMUST00000064762|perfect_dup|FALSE|FALSE (ssRNA)
# RNA: GGGAGUUCUACAGUCCGACGAUCGUCACCAGGUGUCUUCCCUCCACUGUCCUUCUCCAGGCCAGGUGUGGACAAAUCUCUAUUCAAGGCUAGAUGGUGUUGCAUUGUAUCGAAUAACACUGAGGCACGGAAGCCAUAGGGCUCCAACAGAGGAUUGAGCAUCA
# B16: chr14:78183846:78183847:+_ENSG00000119705_ENST00000557342|hu_hu|hu_hu_hu_mus_False|78_88 (ssRNA)
# RNA: GGGAGUUCUACAGUCCGACGAUCUCUCAGAAAUCUUUCUUCAUCAGCAUCAUCAGAUGUUUGCGGAGCCUUUGCUCUUUGAGCUUGAACGUGGAUCUAUGGGAGGGAAAGCACUGUCAGAAAAGGUAAUUUUUUUUUUAAAGACAACAGAGGAUUGAGCAUCA
# B17: chr18:51681570:51681571:-_ENSG00000134046_ENST00000256429|hu_hu|FALSE|FALSE (ssRNA)
# RNA: GGGAGUUCUACAGUCCGACGAUCGAUAUAUACAUCAAAAAUACAUCUAAAAAGGCAUUGGUUAGUGCUAUUAAAAAGCUCUAUGUGCUCGGGUACAUUUUUUUUCUUACAGGCAAAAGCCAGUGGAAACAUUUUUGUUCAAUUCAACAGAGGAUUGAGCAUCA
# B18: chr7:127875444:127875445:+_ENSMUSG00000046096_ENSMUST00000060175|mus_hu|FALSE|FALSE (ssRNA)
# RNA: GGGAGUUCUACAGUCCGACGAUCAAAGGCAUAUAACAUAUAAAGAAAAUAUUGUAUUGCUCAGGUUUUGGUAAAGAUGUAUUAAUAAUGCUUACAGAUAAAAAUAAUGAAAUUAGUGUUGUAAAUAGCCAAAAUAGCCAGAUACAACAGAGGAUUGAGCAUCA
# B19: chr1:66485654:66485655:+_ENSMUSG00000015222_ENSMUST00000024639|mus_hu|FALSE|FALSE (ssRNA)
# RNA: GGGAGUUCUACAGUCCGACGAUCUUUUUAAAUAGAAAAUUGUAACAAUUACUACAGUUUGGGGAUGAGAUUAUUUAUUUUAUGGUUUAUAAAGAAUGAAUAUAACAACUGCUCAGAGCCCACUCCUGCCAAGAGCUCAUGCCUCAACAGAGGAUUGAGCAUCA
# B20: chr18:35731629:35731630:+_ENSMUSG00000037236_ENSMUST00000166793|mus_hu|FALSE|FALSE (ssRNA)
# RNA: GGGAGUUCUACAGUCCGACGAUCUAUUUUAUAGAUUAAAAAAAAAAAUUUUUUUAAAGACGGCCAAAAAGAAAGCUCAAACUAGAAAGCUAGGUUAACUUUGCUUCAAAAAUGGUAACGCCAAGAAAAAGGAUCAAUAAGGACCAACAGAGGAUUGAGCAUCA
# B21: chr18:35731629:35731630:+_ENSMUSG00000037236_ENSMUST00000166793|mus_hu|motif|central (ssRNA)
# RNA: B20 RNA with U82G, A83G
# B22: chr9:74904954:74904955:+_ENSMUSG00000007656_ENSMUST00000169492|mus_hu|FALSE|FALSE (ssRNA)
# RNA: GGGAGUUCUACAGUCCGACGAUCCCAAAAGGUAAAUACAGAAGAAAUCAAUACAAUAGAGAUUAUAUUAAAUAAGAGUAACAUACAAAGCUAUAAUUAAGAUGAAGUAAUGAAAGCCAAAACAUUAAAAUUUUAAAACUUGCUCAACAGAGGAUUGAGCAUCA
# Molecular target: T1, UNK ZnF1-3
# Test: nsRBNS (natural sequence RNA bind-n-seq); RBNS binding buffer (assumed for nsRBNS): 25 mM Tris pH 7.5, 150 mM KCl, 3 mM MgCl2, 0.01% Triton X-100, 500 ug/ml BSA, 20 U/ml SUPERase-In, 4 C; UNK is unkempt and MSI1 is Musashi-1; names of the RNAs are library labels; protein concentration not given here; high values mean tight binding
row,Binder,binding signal [enrichment R]
1,B1,0.851
2,B2,1.32
3,B3,0.755
4,B4,0.411
5,B5,0.753
6,B6,1.31
7,B7,0.331
8,B8,8.04
9,B9,5.23
10,B10,7.98
11,B11,1.24
12,B12,2.27
13,B13,1.36
14,B14,1.23
15,B15,1.14
16,B16,1.96
17,B17,0.982
18,B18,5.6
19,B19,3.6
20,B20,4.65
21,B21,5.52
22,B22,3.69

# From article PMC12136788
